Test results as given in PubChem BioAssay (Tox21).
Inconclusive results are not listed. Active and inactive are the calls of the source. Unless noted, calls follow the shape of the dose curve; as a rule, active = well fitted curve in the direction sought with a large enough effect in the repeat runs; inconclusive = weak or mixed curves; inactive = no such curve, though single readings can be large; an effect the other way counts as inactive or inconclusive.

How the values were obtained:
[1] = qHTS assay to identify small molecule antagonists of the estrogen related receptor (ERR) signaling pathway from Tox21 library - cell viability counter screen (AID 1224834); also: nearly all actives have a fitted effect of over 30% in size; also: potency is read from the fitted curve at half-maximal effect
Procedure, shortened: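 Seeded ERR cells were rested 6 h at 37 C/5% CO2 before compounds, positive and negative controls or DMSO were added. Incubation continued for 17.5 h, and viability was then quantified by CellTiter-Fluor fluorescence.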

[2] = target: Luciferin 4-monooxygenase (Photinus pyralis) (UniProt P08659); assay: qHTS assay to identify small molecule inhibitors of firefly luciferase (AID 1224835); also: nearly all actives have a fitted effect of over 25% in size; also: potency is read from the fitted curve at half-maximal effect
Procedure, shortened: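 Biochemical qHTS: compounds run as interplate titrations against purified firefly enzyme, with D-luciferin and ATP each at its KM concentration. Light output recorded by CCD imaging.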

[3] = qHTS assay to identify small molecule agonists of the constitutive androstane receptor (CAR) signaling pathway - cell viability counter screen (AID 1224836); also: nearly all actives have a fitted effect of over 45% in size; also: potency is read from the fitted curve at half-maximal effect
Procedure, shortened: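 Fluorescence from CellTiter-Fluor indicates live cells after 23 h exposure. The human hepatoma line expresses hCAR and a CYP2B6-2.2kb reporter. Incubation medium contains 0.75 uM PK11195 (final).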

[4] = target: Nuclear receptor subfamily 1 group I member 3 (Homo sapiens) (UniProt Q14994); assay: qHTS assay to identify small molecule antagonists of the constitutive androstane receptor (CAR) signaling pathway (AID 1224838);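 also: HepG2 cells stably expressing hCAR with CYP2B6 luciferase reporter stimulated by CITCO; nearly all actives have a fitted effect of over 40% in size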; also: potency is read from the fitted curve at half-maximal effect
Procedure, shortened: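 Human hepatoma HepG2 cells expressing hCAR and a CYP2B6 promoter (2.2 kb) luciferase construct; compound titration (15 points) with 50 nM CITCO final, 24 h at 37 C/5% CO2; luminescence via ONE-Glo after 30 min at room temperature.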

[5] = target: Nuclear receptor subfamily 1 group I member 3 (Homo sapiens) (UniProt Q14994); assay: qHTS assay to identify small molecule agonists of the constitutive androstane receptor (CAR) signaling pathway (AID 1224839); also: nearly all actives have a fitted effect of over 15% in size; also: potency is read from the fitted curve at half-maximal effect
Procedure, shortened: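 Stable hCAR/CYP2B6-2.2kb HepG2 line in DMEM with 10% FBS; compounds (15 concentrations) and 0.75 uM PK11195 final, 24 h at 37 C/5% CO2, then ONE-Glo luminescence after 30 min.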

[6] = qHTS assay to identify small molecule antagonists of the estrogen related receptor signaling pathway with the pleiotropic PPARgamma coactivator (PGC) from Tox21 10K library - cell viability counter screen (AID 1224840; active = well fitted cell-killing curve with a large enough effect in the repeat runs, not every such curve was filed as active; also: nearly all actives have a fitted effect of over 40% in size; also: potency is read from the fitted curve at half-maximal effect)
Procedure, shortened: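 Seeded PGC/ERR cells (2,000/well, 6 h, 37 C/5% CO2) get compound by pin tool; 17.5 h incubation at 37 C; CellTiter-Fluor added, 30 min, fluorescence measured.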

[7] = qHTS assay to identify small molecule antagonists of the estrogen related receptor signaling pathway with the pleiotropic PPARgamma coactivator (PGC) from Tox21 10K library (AID 1224841; call rule not given here; also: actives are mostly falling curves and most rising ones were filed inactive; nearly all actives have a fitted effect of over 50% in size; also: potency is read from the fitted curve at half-maximal effect)
Procedure, shortened: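 Test chemicals dissolved in DMSO were applied to pre-incubated (6 h) PGC/ERR cells at 2,000 cells/well for an 18 h, 37 C treatment; reporter luminescence was then read using One-Glo.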

[8] = qHTS assay to identify small molecule agonists of the estrogen related receptor signaling pathway with the pleiotropic PPARgamma coactivator (PGC) from Tox21 10K library (AID 1224842); also: nearly all actives have a fitted effect of over 15% in size
Procedure, shortened: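 PGC/ERR reporter cell line, 2,000 cells per well, incubated 6 h at 37 C before 23 nL compound in DMSO was added. After 18 h at 37 C, One-Glo luminescence read following 30 min at room temperature.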

[9] = target: Thyrotropin receptor (Homo sapiens) (UniProt P16473); assay: qHTS assay to identify small molecule agonists of the thyroid stimulating hormone receptor (TSHR) signaling pathway (AID 1224843; calls by dose curve; also: nearly all actives have a fitted effect of over 45% in size; also: potency is read from the fitted curve at half-maximal effect)
Procedure, shortened: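 Agonist-mode screen: TSHR HEK293 cells received test chemicals for half an hour at room temperature, then HTRF cAMP detection reagents for one hour prior to fluorescence measurement. Each chemical ran as a 15-concentration series, triplicated.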

[10] = qHTS assay to identify small molecule antagonists of the constitutive androstane receptor (CAR) signaling pathway - cell viability counter screen (AID 1224837); also: nearly all actives have a fitted effect of over 45% in size; also: potency is read from the fitted curve at half-maximal effect
Procedure, shortened: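 To flag cytotoxic false antagonists, HepG2 hCAR/CYP2B6-2.2kb cells were treated 23 hr with 15-concentration compound series and 50 nM CITCO at 37 C/5% CO2; CellTiter-Fluor fluorescence was the measured end point.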

Measured: Potency

Thyrotropin receptor (Homo sapiens), sequence (P16473 whole entry, looked up): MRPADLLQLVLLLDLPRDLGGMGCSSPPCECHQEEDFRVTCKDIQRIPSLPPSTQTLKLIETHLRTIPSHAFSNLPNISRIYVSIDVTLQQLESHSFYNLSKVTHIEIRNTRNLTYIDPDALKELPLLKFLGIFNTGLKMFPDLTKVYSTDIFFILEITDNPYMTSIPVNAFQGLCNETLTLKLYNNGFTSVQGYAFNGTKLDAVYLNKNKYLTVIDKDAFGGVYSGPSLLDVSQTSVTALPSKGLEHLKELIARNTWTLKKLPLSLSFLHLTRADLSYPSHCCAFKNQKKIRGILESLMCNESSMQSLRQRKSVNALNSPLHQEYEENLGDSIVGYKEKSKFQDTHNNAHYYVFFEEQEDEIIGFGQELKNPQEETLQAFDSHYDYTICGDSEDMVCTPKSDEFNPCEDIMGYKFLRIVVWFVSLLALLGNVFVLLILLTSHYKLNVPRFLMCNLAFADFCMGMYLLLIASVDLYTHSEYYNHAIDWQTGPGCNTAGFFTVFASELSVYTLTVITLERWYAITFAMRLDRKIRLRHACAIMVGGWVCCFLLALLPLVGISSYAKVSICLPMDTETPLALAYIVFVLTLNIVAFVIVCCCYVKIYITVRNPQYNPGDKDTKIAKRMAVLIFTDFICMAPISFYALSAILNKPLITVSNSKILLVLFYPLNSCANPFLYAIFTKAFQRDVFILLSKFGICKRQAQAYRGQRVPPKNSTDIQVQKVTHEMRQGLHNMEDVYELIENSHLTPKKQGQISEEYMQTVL
Luciferin 4-monooxygenase (Photinus pyralis), sequence (P08659 whole entry, looked up): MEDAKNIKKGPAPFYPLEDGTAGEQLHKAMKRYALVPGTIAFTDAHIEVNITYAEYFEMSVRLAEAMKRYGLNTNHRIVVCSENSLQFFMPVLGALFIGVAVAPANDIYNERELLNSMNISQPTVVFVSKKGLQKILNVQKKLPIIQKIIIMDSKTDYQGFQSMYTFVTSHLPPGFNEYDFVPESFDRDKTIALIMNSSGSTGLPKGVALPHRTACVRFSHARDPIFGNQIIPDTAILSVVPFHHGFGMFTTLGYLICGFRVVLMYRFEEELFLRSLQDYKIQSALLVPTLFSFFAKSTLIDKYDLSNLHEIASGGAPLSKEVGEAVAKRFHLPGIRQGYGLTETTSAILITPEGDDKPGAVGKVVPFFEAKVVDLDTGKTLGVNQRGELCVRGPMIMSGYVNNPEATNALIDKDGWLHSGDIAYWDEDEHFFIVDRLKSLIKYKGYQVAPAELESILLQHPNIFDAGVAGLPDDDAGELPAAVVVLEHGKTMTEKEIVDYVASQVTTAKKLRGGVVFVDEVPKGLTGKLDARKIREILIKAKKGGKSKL
Nuclear receptor subfamily 1 group I member 3 (Homo sapiens), sequence (Q14994 whole entry, looked up): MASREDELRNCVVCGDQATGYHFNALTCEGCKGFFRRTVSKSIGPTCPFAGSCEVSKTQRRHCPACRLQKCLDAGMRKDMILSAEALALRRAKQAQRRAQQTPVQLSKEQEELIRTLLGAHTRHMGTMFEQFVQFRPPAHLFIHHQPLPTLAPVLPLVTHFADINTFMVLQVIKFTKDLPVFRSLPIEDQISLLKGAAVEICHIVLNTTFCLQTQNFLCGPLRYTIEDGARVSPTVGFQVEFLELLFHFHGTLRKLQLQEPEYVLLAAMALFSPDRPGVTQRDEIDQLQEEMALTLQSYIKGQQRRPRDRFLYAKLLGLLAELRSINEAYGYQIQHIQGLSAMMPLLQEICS

CCCCCON=O
active: [7] 30.7 µM
not listed: [10]
inactive: all other assays above

CSC1=N[C@@](C)(c2ccccc2)C(=O)N1Nc1ccccc1
active: [5] 19.3 µM
inactive: [1] | [2] | [10] | [4]

CCN(CC)CCc1c[nH]c2ccccc12
inactive: [1] | [2] | [3] | [6] | [9]

CC(=O)[O][Sn]([c]1ccccc1)([c]1ccccc1)[c]1ccccc1
inactive: [5] | [8]
active: [1] 0.217 µM | [2] 2.24 µM | [10] 0.154 µM | [4] 0.0545 µM | [6] 0.172 µM | [7] 0.545 µM

CO/N=C(/C1=NOCCO1)c1ccccc1Oc1ncnc(Oc2ccccc2Cl)c1F
inactive: [2] | [4]
active: [1] 27.3 µM

Cc1ccc2cc3c(ccc4ccccc43)c3c2c1CC3
active: [2] 11.3 µM | [4] 0.865 µM
inactive: [1] | [3] | [5] | [6] | [9]

O=[N+]([O-])c1ccc(CCl)cc1
not listed: [7] | [10]
inactive: all other assays above

O=Cc1ccccc1
not listed: [10]
inactive: all other assays above

CCCC[N+]1(C)CCCC1 (tested in a mixture with another compound)
inactive: [1] | [2] | [3] | [6]

COc1ccc2[nH]cc(CCN(C(C)C)C(C)C)c2c1
not listed: [7] | [8] | [10]
inactive: all other assays above

CC(O)C(=O)[O][Hg][c]1ccccc1 (stereo unspecified)
inactive: [5] | [8]
active: [1] 4.33 µM | [2] 3.99 µM | [3] 4.86 µM | [4] 4.33 µM | [6] 3.06 µM | [7] 4.86 µM | [9] 2.43 µM

CNC(=O)/C=C(\C)OP(=O)(OC)OC
not listed: [4] | [10]
inactive: all other assays above

CCCCc1ccccc1
inactive: [1] | [2] | [3] | [5] | [6] | [9]

CN1CCc2cc(Cl)c(O)cc2[C@H]2c3ccccc3CC[C@@H]21
not listed: [3] | [10]
inactive: all other assays above

CC1CCCC1
not listed: [7] | [8] | [10]
inactive: all other assays above

CCOP(=O)(Sc1ccccc1)Sc1ccccc1
active: [5] 21.7 µM
inactive: [1] | [2] | [3] | [4] | [6]

CC(Cc1ccccc1)N(C)Cc1ccco1 (stereo unspecified)
inactive: [1] | [2] | [3] | [10] | [6] | [9]

CO/N=C(\C(=O)OC)c1ccccc1CO/N=C(\C)c1cccc(C(F)(F)F)c1
inactive: [1] | [2] | [10]
active: [5] 8.63 µM

CCCCC(CC)COC(=O)OOC(C)(C)C (stereo unspecified)
inactive: [1] | [2] | [3] | [4] | [5] | [6]

O=P(Cl)(Cl)Cl
inactive: [1] | [2] | [3] | [5] | [6] | [9]

Cc1cnc2c(C(=O)O)c(Cl)ccc2c1
inactive: [1] | [2] | [3] | [6] | [7] | [8]

CC(C)Br
inactive: [1] | [2] | [3] | [4] | [5] | [9]

C[C@]12CC[C@H]3[C@@H](CCC4=CC(=O)CC[C@@H]43)[C@@H]1CC[C@@H]2OC(=O)CCc1ccco1
inactive: [1] | [2] | [3] | [4] | [5] | [9]

CCOC(=O)CCN(SN(C)C(=O)Oc1cccc2c1OC(C)(C)C2)C(C)C
inactive: [1] | [2] | [3] | [8] | [9]
active: [5] 27.3 µM | [7] 30.6 µM

ClC(Cl)C(Cl)(Cl)Cl
inactive: [1] | [2] | [3] | [10] | [9]
